# PI5P4Ka inh: blocks human PI5P4K alpha kinase activity; hit rate 1.2% among 330,000; PI5P4Kalpha enzyme, ADP-Glo luminescence, 60 min; active compounds read low; P48426; max response, %; active means max response of -50% or lower; inconclusive means between -30% and -50%; inactive means -30% or higher; further: value at the top dose of about 77 µM; on the % scale 0 is the no-effect control and ±100 the full control effect
# Target sequence (P48426 whole entry, looked up): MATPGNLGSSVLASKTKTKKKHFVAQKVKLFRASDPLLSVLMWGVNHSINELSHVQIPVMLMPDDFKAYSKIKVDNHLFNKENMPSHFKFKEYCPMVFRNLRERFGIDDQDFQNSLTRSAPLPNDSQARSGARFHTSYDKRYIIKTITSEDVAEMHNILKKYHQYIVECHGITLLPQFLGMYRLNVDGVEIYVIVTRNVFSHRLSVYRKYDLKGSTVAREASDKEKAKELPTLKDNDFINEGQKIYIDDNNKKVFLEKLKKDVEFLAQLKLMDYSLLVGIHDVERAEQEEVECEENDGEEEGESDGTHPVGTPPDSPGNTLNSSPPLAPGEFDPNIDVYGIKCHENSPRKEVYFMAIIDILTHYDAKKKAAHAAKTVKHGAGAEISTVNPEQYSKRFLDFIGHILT
#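 PI5P4Kalpha ADP-Glo assay; 5 microM ATP final; 60 min RT reaction; HEPES pH 7.4/EGTA/CHAPS, 5% DMSO; controls lacking substrate or enzyme; luminescent end-point.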
# BAZ2B inh: BAZ2B (human) inhibition. Q9UIF8. AlphaScreen BAZ2B-H3K14Ac peptide displacement. Potency, µM (titrated, usually from 114 µM), for inactives: top-dose activity change, negative = inhibition, actives largely listed as inhibitors. hit rate 4.4% among 360,000. AID 504333; further: potency means the concentration at half of the fitted maximal effect; on the % scale 0 is the no-effect control and ±100 the full control effect; nearly all actives have a fitted effect of over 60% in size
#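 AlphaScreen displacement: compounds (up to 110uM) incubated 30 min at room temperature with a preformed 50 nM BAZ2B/50 nM biotinylated H3K14Ac peptide complex in PBS pH 7.4 with Tween-20. Donor and acceptor beads at 10 ug/mL final added, 20 min light-protected before reading.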
# JMJD2A Tudor inh: inhibitors of human JMJD2A Tudor domain | O75164 | AlphaScreen JMJD2A-Tudor / H3K4me3 peptide binding | Potency, µM (series often up to 114 µM), inactives show top-dose activity change, negative = inhibition, usual class: inhibitors | hit rate 4.4% among 390,000; further: potency means the concentration at half of the fitted maximal effect; on the % scale 0 is the no-effect control and ±100 the full control effect; nearly all actives have a fitted effect of over 50% in size
# G9a inh: G9a (human) methyltransferase inhibition; Potency, µM (highest dose often 102 µM), for inactives: top-dose activity, negative = inhibition, hits mostly inhibitors; AID 504332; G9a H3K9 monomethylation, AlphaScreen, 2 h; hit rate 8.8% among 350,000; Q96KQ7; further: potency means the concentration at half of the fitted maximal effect; on the % scale 0 is the no-effect control and ±100 the full control effect; nearly all actives have a fitted effect of over 75% in size
# Target sequence (Q96KQ7 913-1193 limits assumed): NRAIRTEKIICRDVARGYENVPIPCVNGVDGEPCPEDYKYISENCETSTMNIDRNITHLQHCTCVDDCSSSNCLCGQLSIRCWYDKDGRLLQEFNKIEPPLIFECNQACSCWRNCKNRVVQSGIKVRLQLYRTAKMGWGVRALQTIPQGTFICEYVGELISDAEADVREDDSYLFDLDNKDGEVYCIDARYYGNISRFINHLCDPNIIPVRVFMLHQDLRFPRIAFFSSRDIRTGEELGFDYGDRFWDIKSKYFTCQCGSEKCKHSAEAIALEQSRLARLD
#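 Readings reflect AlphaScreen signal from monomethyl-H3K9 antibody detection. HMT at 20 nM; substrate b-H3K9 500 nM; cofactor SAM 20 uM; 2 h RT reaction; compounds tested as titrations in qHTS with 15 min preincubation.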
# HP1b binding inh: inhibitors of HP1-beta chromodomain binding to methylated histone tails | P83916 | AlphaScreen HP1-beta / biotin-H3K9me3 peptide binding | Potency, µM (top dose mostly 114 µM), inactives show top-dose activity change, negative = inhibition, actives largely listed as inhibitors | hit rate 0.56% among 390,000 | AID 540317; further: potency means the concentration at half of the fitted maximal effect; nearly all actives have a fitted effect of over 70% in size
#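 HP1-beta protein (50 nM final) preincubated 30 min at room temperature with biotinylated H3(1-18)K9me3 peptide (50 nM) in PBS pH 7.4, 0.01% Tween-20, then compound added for 30 min. AlphaScreen streptavidin donor/nickel chelate acceptor beads (10 ug/mL final), 30 min dark, luminescence read.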
# L3MBTL1 block: inhibitors of human L3MBTL1; Q9Y468; AlphaScreen L3MBTL1–H3K9me1 peptide binding; Potency, µM (highest dose often 57.1 µM), for inactives: top-dose activity, negative = inhibition, most hits filed as inhibitors; hit rate 0.66% among 230,000; further: potency means the concentration at half of the fitted maximal effect; on the % scale 0 is the no-effect control and ±100 the full control effect; nearly all actives have a fitted effect of over 60% in size
#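 L3MBTL1 (50 nM) pre-complexed 30 min with biotinylated H3(1-15)K9me1 peptide (75 nM), then compounds added for 30 min at room temperature; AlphaScreen streptavidin donor/nickel chelate acceptor beads (10 ug/mL final) read after 30 min dark incubation.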
# * marks the source's active call; other numbers are inactive results; u = inconclusive; x = no result shown; [ ] = remark or other dose. Sampled rows, rich in hits. Any-hit rate of the full collection: about 11%. Unless noted, the call rests on the fitted dose curve; in most records, active means well fitted inhibition curve with a large enough effect; inconclusive means small, poorly fitted or top-dose-only effect; inactive means no such curve, though single readings can be large or run the other way.
SMILES,PI5P4Ka inh,BAZ2B inh,JMJD2A Tudor inh,G9a inh,HP1b binding inh,L3MBTL1 block
COc1ccc(Cl)cc1S(=O)(=O)Nc1ncn[nH]1,-2.5,1.4%,-11.3%,79.4µM*,49.7%,x
CC(=O)C1=C(c2ccc(Cl)cc2)N(C(C)=O)n2c(nnc2C2CCCCC2)S1,x,-11.0%,-11.0%,-5.7%[59 µM],44.6%,x
Cc1noc(C)c1-c1nc(N(C)C)c2ccccc2n1,x,x,x,2.5%[0.501 µM],x,x
Cc1cccc(C(=O)Nc2cccc(OCc3cc(=O)n4cccc(C)c4n3)c2)c1,x,-4.4%,-14.9%,-9.4%[59 µM],13.7%[57 µM],x
Cc1c2ccncc2cc2c1[nH]c1ccccc12,-6.4,x,12.4%,x,41.9%[57 µM],x
CCOC(=O)c1ccc(NC(=O)C(Cc2ccccc2)NS(=O)(=O)c2ccc(Br)s2)cc1 (configuration not stated),x,-20.4%,-12.3%,-34.3%[59 µM],25.9%,x
CCN(Cc1ccncc1)Cc1ccc(OC)c(OC)c1,7.7,u,25.1µM*,x,u,-0.7%
Cc1cc(C(=O)OCC(=O)NCCc2ccccc2)c2ccccc2n1,-0.5,-2.1%,-17.5%,18.8%[59 µM],21.1%,4.4%
COc1ccc2oc(=O)c(C(=O)OCc3ccccc3)cc2c1,3.0,-7.3%,6.4%,28.2µM*,1.6%,x
Cc1csc(NC(=O)Cc2coc3cc(C)c(C(C)C)cc23)n1,14.5,u,-31.6%,44.7µM*,14.9%,x
CCCc1nnc(NC(=O)Cc2coc3c(C)c(C)ccc23)s1,x,1.4%,6.6%,3.3%[59 µM],50.1%,x
CCOC(=O)CSc1nnnn1-c1cccc2ccccc12,7.7,12.8%,11.6%,10µM*,74.7%,-5.3%
CCCSc1nc(C)c(-c2csc(C(C#N)=C3CCCC3)n2)cc1C#N,x,20µM*,50.1µM*,u,1.3%,u
O=C(CCN1C(=O)c2ccccc2C1=O)Oc1ccc2ccccc2c1,-2.5,10.0%,5.9%,63.2%[12.7 µM],45.2%,-0.5%
O=[N+]([O-])c1ccc(Nc2nc(NC3CCCCC3)nc(N3CCCC3)n2)cc1,1.8,u,u,11.2µM*,-3.8%,x
CN1CCN(C=NC2=NN(c3cccc(C(F)(F)F)c3)CC2)CC1,7.8,u,u,2.82µM*,u,-5.6%
CCc1ccc(-n2nc3ccc(NC(=O)c4cc5ccccc5o4)cc3n2)cc1,x,1.1%,7.6%,2.1%[59 µM],30.4%,x
O=C(c1ccccc1)N1CCc2ccccc21,2.6,-13.3%,4.5%,-5.9%[12.7 µM],29.3%,x
COc1cc(C2C(C#N)=C(N)OC3=C2C(=O)CC(C)(C)C3)cc2c1OCO2 (configuration not stated),-58.6*,x,u,x,1.1%,x
CCOC(=O)N1CCN(C(=O)CN(c2cc(C)ccc2OC)S(=O)(=O)c2ccc(C)cc2)CC1,x,-2.6%,-5.2%,u,38.2%,x
Cc1ccc(CCNC(=O)c2ccc(CNS(=O)(=O)c3ccc(F)cc3)cc2)cc1,x,4.2%,-5.1%,1.4%[59 µM],20.2%,x
O=C(Cn1c(=O)c2cc(Cl)ccc2n2nncc12)Nc1ccccc1,x,0.7%,-11.9%,1.5%[59 µM],23.9%,x
O=C(CC1NCCC[C@H]1O)Cn1cnc2cc(Br)c(Cl)cc2c1=O (some centres not stated),x,x,x,-50.4%[12.7 µM],x,x
COc1cccc(/C=N/NC(=O)N/N=C/c2cccc(OC)c2O)c1O,-27.3,10.4%,u,-2.9%[0.501 µM],34.5%,-3.9%[2.29 µM]
Nc1ncnc2oc(-c3ccoc3)c(-c3ccco3)c12,x,x,50.1µM*,x,56.2µM*,x
SMILES,PI5P4Ka inh,BAZ2B inh,JMJD2A Tudor inh,G9a inh,HP1b binding inh,L3MBTL1 block
CCC(=O)N1CCc2cc(S(=O)(=O)NCCC(=O)Nc3ccc(C)cc3)ccc21,x,x,-15.0%,-2.9%[59 µM],20.4%,x
CC1CCCN(C(=S)Nc2ccc(Nc3ccccc3)cc2)C1 (configuration not stated),4.0,-37.8%,u,39.8µM*,u,-20.7%
Cc1cccc(N2CCN(C(=O)c3ccc4c(c3)NC(=O)C(CSCc3cccc(F)c3)N4)CC2)c1C (configuration not stated),x,u,x,10µM*,x,x
Cc1c(Cl)c(C(=O)NNC(=S)Nc2ccccc2)nn1C,-0.1,7.7%,-11.6%,3.55µM*,28.6%,x
O=C(O)C(=O)Cc1c[nH]c2ccccc12,u,u,44.7µM*,25.1µM*,u,-14.2%
O=C1N/C(=N/N=C/c2ccc(O)cc2)SC1Cc1ccccc1 (configuration not stated),-16.4,-6.7%,-3.0%,13.4%,22.7%,-8.6%
Cc1cc(/C(=N/O)C(C)(C)NO)ccc1Cl,2.1,-8.4%,20µM*,u,-17.9%,4.1%
Cc1ccccc1Nc1c(-c2ccc(N3CCOCC3)cc2)nc2ccccn12,x,17.8µM*,28.2µM*,15.8µM*,u,x
Cc1nc2c(=O)[nH]c(=S)n(C)c2nc1C,u,-27.9%,50.1µM*,7.08µM*,-70.7%,-1.1%
CC1CCCCN1CCCNC(=O)c1cc(Sc2cccc(Cl)c2)nc2ccccc12 (configuration not stated),x,-11.9%,-26.0%,-4.2%[59 µM],7.2%,x
Cc1cccnc1NC(=O)CN1C(=O)COc2ccc(Cl)cc21,2.2,56.2µM*,0.3%,20.6%,46.4%,-5.2%
CCN1C(=O)N[C@H](c2ccc(Br)cc2)C(C(C)=O)=C1C,-8.9,3.3%,-22.0%,44.7µM*,24.6%,-4.6%
COc1cccc(CNS(=O)(=O)c2c(C(=O)N3CCCCCC3)c(C)n(C)c2C)c1,-12.7,-19.1%[57.1 µM],22.4µM*,12.1%,-6.2%,x
CNC(=S)N1CCN(c2nc(-c3ccc(Cl)cc3)cs2)CC1,7.8,0.2%,-13.8%,11.8%,-11.2%,2.0%
O=C1Cc2cc(S(=O)(=O)N3CCCCC3)cc3c2N1CCC3,x,-1.4%,-1.9%,-0.9%[59 µM],26.7%,x
O=C(O)Cc1ccc(NC(=O)C2CC=CCC2C(=O)O)cc1 (configuration not stated),x,56.2µM*,x,u,x,u
COc1cc(OC)nc(NC(=O)CN2CCN(c3ccc(F)cc3)CC2)n1,x,9.2%,-12.9%,-1.8%[12.7 µM],21.5%,6.2%

# Assay outcomes as filed in PubChem.
